# PPARg SRC1 recr: promotes SRC-1 coactivator recruitment by human PPARgamma | P37231 | PPARgamma-SRC-1 coactivator recruitment biochemical assay | activation, % at 8 µM | hit rate 0.41% among 200,000 | AID 631; in the data active = activation above about 19%;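 note: 0% = DMSO and 100% = reference agonist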
# Target sequence (P37231 whole entry, looked up): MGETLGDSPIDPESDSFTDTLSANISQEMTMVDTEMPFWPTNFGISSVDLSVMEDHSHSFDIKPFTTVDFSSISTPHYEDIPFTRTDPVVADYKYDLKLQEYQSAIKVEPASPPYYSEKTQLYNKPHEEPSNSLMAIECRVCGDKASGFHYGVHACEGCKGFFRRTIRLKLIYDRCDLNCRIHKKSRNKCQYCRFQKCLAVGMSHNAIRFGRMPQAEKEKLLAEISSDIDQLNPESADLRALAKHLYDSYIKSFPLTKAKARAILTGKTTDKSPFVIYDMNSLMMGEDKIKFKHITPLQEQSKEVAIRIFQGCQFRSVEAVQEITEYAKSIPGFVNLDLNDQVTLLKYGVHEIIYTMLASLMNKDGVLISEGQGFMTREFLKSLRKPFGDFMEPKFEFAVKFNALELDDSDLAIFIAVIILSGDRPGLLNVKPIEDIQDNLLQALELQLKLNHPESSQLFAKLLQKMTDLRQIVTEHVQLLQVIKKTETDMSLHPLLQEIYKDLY
# TR-FRET SRC-2 ct: flags TR-FRET format artefacts in PPARgamma SRC-2 recruitment agonist screen | TR-FRET ratio at 8 µM | hit rate 0.4% among 200,000 | AID 1049 | TR-FRET artefact counter-screen; stronger effect = higher value; in the data active = TR-FRET ratio above about 2000
# PPARg SRC-2 ag: agonists of SRC-2 recruitment by human PPARgamma | P37231 | PPARgamma LBD-SRC-2 recruitment, biochemical | activation, % at 8 µM | hit rate 0.34% among 200,000;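 note: 0% = vehicle and 100% = reference agonist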
# SRC1 TRFRET art: flags TR-FRET format artefacts in PPARgamma SRC-1 recruitment agonist screen. TR-FRET detection artefact counter-screen, emission ratio; stronger effect = higher value. AID 1051. hit rate 0.34% among 99,000. TR-FRET ratio at 8 µM; in the data active = TR-FRET ratio above about 2300
# PPARg SRC-3 ag: agonists of human PPARgamma SRC-3 coactivator recruitment. P37231. biochemical PPARgamma/SRC-3 coactivator recruitment assay. activation, % at 8 µM. hit rate 0.26% among 200,000. AID 731; in the data active = activation above about 23%;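 note: 0% = DMSO and 100% = reference agonist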
# SRC3 TRFRET art: TR-FRET artefact, counter-screen to PPARgamma/SRC-3 agonist assay | TR-FRET ratio at 8 µM | PPARgamma/SRC-3 format; stronger effect = higher value | hit rate 0.39% among 99,000 | AID 1048; in the data active = TR-FRET ratio above about 2000
# PPARg SRC2 ag: confirmation of agonists of SRC-2 recruitment by human PPARgamma. shares compounds with PPARg SRC-3 ag. biochemical SRC-2 recruitment by PPARgamma. activation, % at 8 µM. hit rate 52% among 790;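 note: 0% = vehicle alone and 100% = reference agonist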
# PPARg SRC1 conf: human PPARgamma SRC-1 recruitment agonism, confirmation; shares compounds with PPARg SRC-3 ag; AID 1300; PPARgamma–SRC-1 coactivator recruitment biochemical assay; hit rate 43% among 790; activation, % at 8 µM; in the data active = activation above about 20%;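 note: 0% = vehicle wells and 100% = reference agonist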
# PPARg SRC3 conf: confirmation of agonists of SRC-3 recruitment by human PPARgamma | AID 1301 | hit rate 29% among 790 | activation, % at 8 µM | biochemical PPARgamma-SRC-3 coactivator recruitment, agonist mode | shares compounds with PPARg SRC-3 ag; in the data active = activation above about 24%;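 note: 0% = vehicle wells and 100% = reference agonist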
# An asterisk follows results filed as active; nt = not tested or not shown. Compounds with a hit are over-represented: about 0.84% of the library has one in this group of screens. Cut-off read from the data, not from the text of the source, unless noted: active = activation above about 22%; inactive = the rest.
SMILES,PPARg SRC1 recr,TR-FRET SRC-2 ct,PPARg SRC-2 ag,SRC1 TRFRET art,PPARg SRC-3 ag,SRC3 TRFRET art,PPARg SRC2 ag,PPARg SRC1 conf,PPARg SRC3 conf
COc1ccc(C2C(C(=O)c3cccs3)=C(O)C(=O)N2c2nncs2)cc1 (stereo unspecified),27*,1901,13,nt,26*,nt,24*,19,14
CCOc1cc(CNc2ccc(N3CCCCC3)cc2)cc(Br)c1OCC(=O)NC(C)(C)C,0,1719,5,2032,4,1695,nt,nt,nt
Cn1ccnc1SCC(=O)Nc1ccc(Cl)cn1,1,1564,1,1762,3,1335,nt,nt,nt
Cc1ccc(/C=N/NC(=O)c2ccoc2C)s1,8,1445,-6,1649,1,1691,nt,nt,nt
Cc1ccc(-c2n[nH]c(=S)n2-c2ccccc2)cc1,10,1648,5,nt,18,nt,nt,nt,nt
CC(Cl)C(=O)NNC(=O)CNS(=O)(=O)c1ccccc1 (stereo unspecified),0,1511,0,1673,-1,1438,nt,nt,nt
Cc1nonc1CN(C)C(=O)CC1C(=O)NCCN1Cc1ccc(F)c(F)c1 (stereo unspecified),2,1639,-4,1743,4,1659,nt,nt,nt
Cc1cc(N2C(=O)C(O)=C(C(=O)c3ccc(C)o3)C2c2cccs2)no1 (stereo unspecified),35*,2253*,37*,nt,45*,nt,19,13,13
Cn1c(=O)cc(SCC(=O)N2CCN(c3ccccn3)CC2)c2ccccc21,38*,2556*,55*,nt,53*,nt,40*,29*,27*
COCCN(C(=S)Nc1c(C)cc(C)cc1C)C(C)c1cccs1 (stereo unspecified),2,1623,4,1922,3,1578,nt,nt,nt
CNC(=S)N1N=C(c2ccc(Br)cc2)CC1c1ccc(Br)cc1 (stereo unspecified),30*,3230*,28*,nt,51*,nt,47*,37*,28*
CCCCc1nc2sc3c(SCC(=O)NCc4ccco4)ncnc3c2c2c1CCC2,22*,1710,7,nt,10,nt,38*,26*,26*
CCCCCc1cc(O)c2c(C)cc(=O)oc2c1,19*,1926,14,nt,21,nt,16,7,12
O=C(C1=C(O)C(=O)N(CC2CCCO2)C1c1cccnc1)c1ccco1 (stereo unspecified),3,1600,3,nt,7,nt,nt,nt,nt
CCC(C(=O)OC)(C(=O)OC)c1ccc([N+](=O)[O-])cc1,4,1751,11,1903,4,1615,nt,nt,nt
CCN1/C(=C/C=C/C=C/c2sc3ccccc3[n+]2CC)Sc2ccccc21,448*,10856*,541*,14504*,339*,13609*,nt,nt,nt
CSc1c(CC(=O)Nc2ccc(F)cc2)n(Cc2ccccc2)c2ccccc12,5,1577,3,1868,5,1895,nt,nt,nt
c1ccc2nc(-c3ccc(N4CCOCC4)cc3)ccc2c1,51*,1544,6,nt,71*,nt,8,7,6
COC(=O)c1c(Cl)c2n3ccccc3c(C)c(-c3ccccc3)c-2c1C(=O)OC,18,2016*,24*,2328*,11,2198*,1,3,3
O=C(Nc1nc2c(s1)CN(Cc1ccccc1)CC2)c1cccc(S(=O)(=O)N2CCc3ccccc32)c1,37*,4126*,15,nt,39*,nt,50*,41*,30*
C=CCn1c(=S)[nH]c2scc(-c3ccc(C)o3)c2c1=O,25*,2125*,15,2448*,24*,2146*,21,15,16
Nc1ccccc1-c1n[nH]c(=S)s1,54*,3141*,54*,3590*,43*,3076*,40*,31*,25*
COc1ccc(Br)cc1CNc1ccc(O)cc1,10,1752,23*,nt,18,nt,7,5,6
S=c1nc(-c2cccc(Cl)c2)[nH][nH]1,16,1956,28*,2102,7,2145*,24*,21*,17
Cc1c(C(=O)/C=C/c2cccs2)oc2ccc(F)cc12,28*,2116*,14,nt,24,nt,11,9,7
